Drawing on PubChem BioAssay (NCI), this text covers growth inhibition for 40 compounds.

The panel holds about 79,000 compounds, 15% with a hit somewhere; the sample as a whole holds those more often. Unmarked numbers belong to inactive results. Cut-off read from the data, not from the text of the source: active = growth inhibition above about 70%; inactive = the rest.

The first assay in a line: NCI Yeast Anticancer Drug Screen. Data for the rad50 strain (AID 155).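 Note: 0% = growth of vehicle-only cultures of the same strain.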 The note with it: S. cerevisiae rad50 strain growth inhibition; at 50.0 µM; hits give high values. An outline of the steps: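 Readout: growth inhibition relative to vehicle-treated cultures. Compound exposure was carried out in a genetically defined yeast strain deficient in DNA damage repair.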
For the compound `CC(/C=N/NC1=NCCCN1)=N\NC1=NCCCN1`, the growth inhibition was -7.05%.
For the compound `CCOC(=O)C(NC(=O)Nc1ccccc1F)(OC)C(F)(F)F` (configuration not stated), the growth inhibition is -23.1%.
With `C[C@]12CCC(=O)C=C1CC[C@@H]1[C@@H]2CC[C@@]2(C)[C@H]1CC[C@]2(O)C(=O)CCC#N`, the growth inhibition was -23.1%.
As to `Cc1c(C)c(O)c2c(c1C)C(C)C(=O)OC2=O` (configuration not stated), the growth inhibition was 1.2%.
The same measure, in the same setting: under `NNC(=O)C(=O)NN=C(C(Cl)(Cl)CO)C(Cl)(Cl)CO` stands 18.9%; under `C/C(=N\NC(=S)Nc1ccc([N+](=O)[O-])cc1S(=O)(=O)O)c1ccccn1`, 12.6%.
On the same count and under the same terms, the figure for `CCCCCCCCCCCCCBr` is 29.8%; for `O=C1Nc2ccccc2/C1=N\[O-].O=C1Nc2ccccc2/C1=N\[O-].[Cu+2]` it is -10.2%.
On the same count and under the same terms, the figure for `c1ccc2c(c1)N=C(c1ccc3ccccc3c1)CC(c1cccc3ccccc13)S2` (configuration not stated) is 13.2%.
`COc1cc(=O)n2c3ccccc3n(C)c2c1C#N`: the growth inhibition is -9.75%.
The same measure, in the same setting: under `CCCCCC(=O)OC(C)COc1ccccc1` (configuration not stated) stands 20.6%; under `Cc1c(F)cccc1NC(=O)OC(C)C`, 18.2%.
With `Cc1cc(C(F)(F)F)nc2nc3ccccc3n12`, the growth inhibition is 6.55%.
As to `CSc1nc2ncnc(N(C)C)c2[nH]1`, the growth inhibition is 1.1%.
On the same count and under the same terms, under `N=C(N)SCc1cccc(Cl)c1` stands -20%.
Same read-out and setting: the figure for `O=c1c2ccccc2[nH]c2ccc(Br)cc12` is 8.25%.
Same read-out and setting: under `COc1c(C)c(OCC=C(C)C)cc(CO)c1CO` stands 11.8%.
For `O=C(N=Nc1c(O)[nH]c2ccccc12)C(=O)N=Nc1c(O)[nH]c2ccccc12`, the growth inhibition was -4.95%.
In the case of `O=C(O)/C=C(/C(=O)O)c1cccn1Cc1ccccc1`, the growth inhibition is 6.7%.
Still for that read-out and setting: under `O=C(CC1=NC2NN(c3ccccc3)C(=O)C2=C1CC(=O)c1ccc([N+](=O)[O-])cc1)c1ccc([N+](=O)[O-])cc1` (configuration not stated) stands 42.1%.
Regarding `CC(C)c1ccc2nc3ccc(C(=O)NCCN(C)C)cn3c(=O)c2c1`, the growth inhibition was -15.8%.
Take `CC(=O)Nc1c(Nc2ccc3c(=O)[nH]ccc3c2C)cc[nH]c1=O`: the growth inhibition is 22.1%.

A short description of another assay: NCI Yeast Anticancer Drug Screen. Data for the mec2-1 strain (AID 157). The note with it: S. cerevisiae mec2-1 strain, at 50.0 µM, hits give high values. An outline of the steps: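 Using mec2-1 yeast: add compound, measure growth, express inhibition versus vehicle-treated cultures.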
For the compound `COC1CC(NC(=O)c2ccccc2)C(O)C(C)O1` (configuration not stated), the growth inhibition was 18.3%.
Still for that read-out and setting: the figure for `C1CCN=C(N2CCCCCC2)CC1` is -4.2%.
On the same count and under the same terms, the figure for `O=C(O)CC1(c2ccccc2)CCCCC1` is 7.05%.
As to `C#CC(C)(C)Oc1cc(O)c2c(=O)c3ccccc3n(C)c2c1`, the growth inhibition is -0.35%.
On the same count and under the same terms, under `O=C(CCSC(=S)Nc1ccc(Cl)cc1)NNc1ccccc1` stands -25.1%; under `CCCCCCCCCCCCSC1=C(OC)C(=O)C(OC)=C(OC)C1=O`, 13.8%; under `CC1=C(O)c2cc3c(cc2C(=O)C1=O)OCO3`, -0.95%.
The same measure, in the same setting: under `Cc1ccc(-c2nc(-c3nccc4ccccc34)oc2-c2ccccc2)cc1` stands 0.45%; under `CCCN(CCN(CC)CC)C(=O)N(CC)CC`, 14.3%; under `C=CCOC(=O)NC(CCC(=O)OC)C(=O)O` (configuration not stated), -2.1%.
For the compound `O=C1CCC(=O)N1Cc1ccccc1N=[N+]([O-])c1ccccc1CN1C(=O)CCC1=O`, the growth inhibition is -14.7%.
Consider `CC12CC(=O)C3C(CCC4=CC(=O)CCC43C)C1CC=C2CC(=O)O` (configuration not stated), for which the growth inhibition was 1.15%.
As to `CC(C)C(=O)/C=C/c1ccc(Br)cc1`, the growth inhibition is -4.95%.
On to `O=C(O)C1CC=CCC1C(=O)Nc1cccc(O)c1` (configuration not stated), for which the growth inhibition is -30.8%.
The same measure, in the same setting: the figure for `Cc1ccc(S(=O)(=O)Nc2ccc(O)cc2)cc1` is -15.2%.
As to `Cc1cc(/C=N/NC(=O)c2ccccc2NC(=O)c2ccccc2Cl)ccc1O`, the growth inhibition was 9.8%.
As to `COc1ccc(N2NC(c3ccccc3)(c3ccccc3)C(C)C2=O)cc1` (configuration not stated), the growth inhibition was 17.1%.
Turning to `Fc1ccccc1/C=C/c1cnnc2ccccc12`, the growth inhibition was 11.1%.
On the same count and under the same terms, the figure for `CC(/C=N/NC1=NCCCN1)=N\NC1=NCCCN1` is -8.75%; for `CCOC(=O)C(NC(=O)Nc1ccccc1F)(OC)C(F)(F)F` (configuration not stated) it is -38.3%; for `C[C@]12CCC(=O)C=C1CC[C@@H]1[C@@H]2CC[C@@]2(C)[C@H]1CC[C@]2(O)C(=O)CCC#N` it is -2.6%.
Consider `Cc1c(C)c(O)c2c(c1C)C(C)C(=O)OC2=O` (configuration not stated), for which the growth inhibition is -37.8%.
For `NNC(=O)C(=O)NN=C(C(Cl)(Cl)CO)C(Cl)(Cl)CO`, the growth inhibition is -0.65%.
Regarding `C/C(=N\NC(=S)Nc1ccc([N+](=O)[O-])cc1S(=O)(=O)O)c1ccccn1`, the growth inhibition was 20.4%.
Take `CCCCCCCCCCCCCBr`: the growth inhibition is -0.95%.
`O=C1Nc2ccccc2/C1=N\[O-].O=C1Nc2ccccc2/C1=N\[O-].[Cu+2]`: the growth inhibition was -5.5%.
On to `c1ccc2c(c1)N=C(c1ccc3ccccc3c1)CC(c1cccc3ccccc13)S2` (configuration not stated), for which the growth inhibition is 5.25%.
Turning to `COc1cc(=O)n2c3ccccc3n(C)c2c1C#N`, the growth inhibition is -16.9%.
In the case of `CCCCCC(=O)OC(C)COc1ccccc1` (configuration not stated), the growth inhibition was 22.7%.
Still for that read-out and setting: under `Cc1c(F)cccc1NC(=O)OC(C)C` stands -5.15%; under `Cc1cc(C(F)(F)F)nc2nc3ccccc3n12`, -18.9%; under `CSc1nc2ncnc(N(C)C)c2[nH]1`, -11.8%.
On to `N=C(N)SCc1cccc(Cl)c1`, for which the growth inhibition is -14%.
Still for that read-out and setting: under `O=c1c2ccccc2[nH]c2ccc(Br)cc12` stands 2.2%.
Same read-out and setting: the figure for `COc1c(C)c(OCC=C(C)C)cc(CO)c1CO` is -3.2%; for `O=C(N=Nc1c(O)[nH]c2ccccc12)C(=O)N=Nc1c(O)[nH]c2ccccc12` it is 8.35%; for `O=C(O)/C=C(/C(=O)O)c1cccn1Cc1ccccc1` it is 14.2%.
As for `O=C(CC1=NC2NN(c3ccccc3)C(=O)C2=C1CC(=O)c1ccc([N+](=O)[O-])cc1)c1ccc([N+](=O)[O-])cc1` (configuration not stated), the growth inhibition is -11.4%.
Same read-out and setting: under `CC(C)c1ccc2nc3ccc(C(=O)NCCN(C)C)cn3c(=O)c2c1` stands -0.25%.
With `CC(=O)Nc1c(Nc2ccc3c(=O)[nH]ccc3c2C)cc[nH]c1=O`, the growth inhibition is 13.7%.
